The text below walks through data of PubChem BioAssay AID1347076 (National Center for Advancing Translational Sciences (NCATS), 2019).

Structures are written as SMILES. In all, about 400,000 compounds went through this assay and about 13,000 (3.2%) were called active. About 18% were inconclusive and are not listed. The entries come from a sample that favours actives as a whole. Values without a mark were called inactive. Calls follow the shape of the dose curve; as a rule, active = well fitted cell-killing curve with a large enough effect; inconclusive = small, poorly fitted or top-dose-only effect, or effect the other way; inactive = flat fitted curve, though single readings scatter.
% is scaled to controls: 0 for no effect and ±100 for the full control effect; potency is read from the fitted curve at half-maximal effect.

A short description of this experiment: qHTS assay for MDR1-selective chemotherapeutics: Primary screen using the drug-selected MDR subline cells KB-V1. Also: nearly all actives have a fitted effect of over 60% in size. To be noted: KB-V1 MDR cells viability, CellTiter-Glo, 72 h; series mostly up to 46.1 µM; activity change, negative = cytotoxicity: at the top concentration. Summed up: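 Compound-treated KB-V1 multidrug-resistant cells, 72 h, 37 degrees C; viability by CellTiter-Glo. Fitted qHTS curves give the values.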
For orientation: Quantitative high-throughput screening tests each substance at several concentrations.
Regarding `COc1ccc(-c2cc(NC(C)=O)c3ncc(-c4cc(OC)c(OC)c(OC)c4)n3c2)cn1`, the Potency was 13 µM (active).
Consider `O=C(Nc1ccccc1)c1ccccc1Br`, for which the “activity change, negative = cytotoxicity” value is 4.37%.
As for `O=C(NCc1ccccc1)C1c2ccccc2OCC(=O)N1CCCN1CCOCC1` (stereo not drawn), the “activity change, negative = cytotoxicity” value is 0%.
In the case of `O=C(NCc1cccnc1)c1ccc2nc([C@@H]3O[C@H](CO)[C@H](O)[C@H](O)[C@H]3O)[nH]c2c1`, the “activity change, negative = cytotoxicity” value is -1.88%.
With `CCOC(=O)[C@]12CCC=C1N(Cc1ccco1)C(=O)[C@H](CC(=O)N1CCSCC1)C2`, the “activity change, negative = cytotoxicity” value was -25.8%.
With `FC(F)(F)c1cccc(N/N=C/c2ccccc2)c1`, the “activity change, negative = cytotoxicity” value was -6.67%.
Regarding `CCCCCCN1C[C@H](O)[C@@H](n2cc(C3CC3)nn2)C[C@@H]1c1ccc(Cl)cc1`, the “activity change, negative = cytotoxicity” value was 0%.
With `Cc1nn(-c2ccccc2)c(Cl)c1/C=N/NC(=O)c1nn(C)cc1[N+](=O)[O-]`, the “activity change, negative = cytotoxicity” value is -21.2%.
As to `COc1cccc(Nc2nc(N)c([N+](=O)[O-])c(NCc3ccco3)n2)c1`, the “activity change, negative = cytotoxicity” value is -1.12%.
`Cn1c(=O)n(C)c2cc(S(=O)(=O)N3CCCc4ccccc43)ccc21`: the Potency was 8.2 µM (active).
Regarding `O=[N+]([O-])c1ccc(/C=C/c2ccc3cccnc3c2)cc1`, the “activity change, negative = cytotoxicity” value was -13.4%.
As to `CCCCNC(=O)CCNC(=O)c1ccc(C(C)(C)C)cc1`, the Potency was 14.6 µM (active).
Regarding `CCN(CC)C(=O)CSc1nnc(CNc2ccc(F)cc2)n1Cc1ccco1`, the “activity change, negative = cytotoxicity” value was -7.12%.
`CN1CCN(S(=O)(=O)c2cccc(C(=O)N3CCc4ccccc43)c2)CC1`: the Potency result is “inactive”.
Turning to `CN1C(=O)C(CC(N)=O)N(NC(=O)c2ccc(Cl)cc2)C1=S` (stereo not drawn), the “activity change, negative = cytotoxicity” value was 1.63%.
Consider `O=c1c2ccccc2nc2n1C(CSCc1cccc(C(F)(F)F)c1)CS2` (stereo not drawn), for which the Potency is 2.59 µM (active).
In the case of `O=C(C=CC(=O)Nc1ccc(F)cc1F)Nc1ccc(F)cc1F`, the “activity change, negative = cytotoxicity” value is 1.29%.
The same measure, in the same setting: to `COc1cccc(NC(=O)Nc2ccc3c(c2)N(C)C(=O)c2ccccc2S3)c1` belongs -27%; to `COc1ccc(C(=O)c2oc3ccc(Br)cc3c2NC(C)=O)cc1`, -12.6%.
Still for that read-out and setting: to `CS(=O)(=O)Nc1ccc(C2=NN(S(C)(=O)=O)C(c3cccs3)C2)cc1` (stereo not drawn) belongs -6.25%.
`CCOc1cc(C2C(C(=O)OC)=C(C)NC3=C2C(=O)c2ccccc23)ccc1O` (stereo not drawn): the “activity change, negative = cytotoxicity” value is 0.212%.
Take `Cc1cccc(C(=O)C(O)(c2ccccc2)C2CCCCC2=O)c1` (stereo not drawn): the “activity change, negative = cytotoxicity” value is -1.77%.
`COc1ccc(-c2c(C)c3ccc(O)c(CN4CCN(C)CC4)c3oc2=O)cc1OC`: the “activity change, negative = cytotoxicity” value was 1.72%.
With `O=C(c1ccc2c(c1)OCCO2)C1CCN(S(=O)(=O)c2cccc(F)c2)CC1`, the Potency was 20.6 µM (active).
Take `C[C@H](CO)N1C[C@H](C)[C@H](CN(C)C(=O)Nc2ccc3c(c2)OCO3)Oc2ncc(Br)cc2C1=O`: the “activity change, negative = cytotoxicity” value was 0%.
Regarding `O=C(NCCc1cccc(F)c1)C1CC(O)CN1C(=O)Nc1ccccc1` (stereo not drawn), the “activity change, negative = cytotoxicity” value is 23.9%.
On to `Cc1nc(CNS(=O)(=O)c2ccc(Oc3ccccc3)cc2)cs1`, for which the Potency was 8.2 µM (active).
Take `N=c1c2c(-c3ccccc3)c(-c3ccccc3)oc2ncn1Cc1ccco1`: the Potency was 16.4 µM (active).
Regarding `Cc1ccc(Sc2ccc(NC(=O)c3ccc(F)cc3)cc2C#N)cc1`, the “activity change, negative = cytotoxicity” value is 0%.
Regarding `COc1ccc2[nH]c3c(C)c4cc[n+](C)cc4c(C)c3c2c1`, the “activity change, negative = cytotoxicity” value is 11.5%.
For the compound `O=C(Nc1ccc(Cl)cn1)c1ccccc1-c1ccccc1`, the “activity change, negative = cytotoxicity” value is -17.1%.
As for `CCN1CC(CN(C)Cc2nc(-c3ccc(Cl)cc3)no2)CC1=O` (stereo not drawn), the Potency is 16.4 µM (active).
Consider `CC(C)C[C@H]1CNC(=S)N1C[C@H]1CCCN1C[C@H](Cc1ccc(O)cc1)N1C[C@H](Cc2ccc(O)cc2)N(CC2CCCCC2)C1=S`, for which the “activity change, negative = cytotoxicity” value was -8.38%.
As for `CO[C@@H]1CN(C)C(=O)c2cc(NC(=O)Nc3cc(F)ccc3F)ccc2OC[C@H](C)N(C(=O)c2ccccn2)C[C@@H]1C`, the “activity change, negative = cytotoxicity” value is 5.61%.
On the same count and under the same terms, then `Cc1nn2c(=O)cc(COC(=O)CNC(=O)c3ccc(F)cc3)nc2s1`, with 28.8%; and `O=C(CNC(=O)c1ccc(Br)o1)Nc1ccccc1`, with 16%.
For `COc1cc(C(=O)NNC(=O)c2ccc(S(=O)(=O)N3CCCCC3)cc2)cc(OC)c1OC`, the “activity change, negative = cytotoxicity” value is 14.7%.
`CCc1ccc(-n2nc(C)c3c(C)cc(=O)n(CC(=O)Nc4ccc(F)cc4C)c32)cc1`: the “activity change, negative = cytotoxicity” value is 2.18%.
On to `Cc1ccc(-c2nc(-c3cccnc3)sc2CC(=O)Nc2ccc(C)c(Cl)c2)cc1`, for which the Potency was 8.2 µM (active).
For the compound `C[C@H](CO)N1C[C@H](C)[C@@H](CN(C)C(=O)c2cnccn2)Oc2ncc(Br)cc2C1=O`, the “activity change, negative = cytotoxicity” value is 7.15%.
Still for that read-out and setting: then `COc1ccc(-c2c(C)cc3oc(=O)cc(-c4ccccc4)c3c2C)cc1OC`, with 0.0002%.
In the case of `Cc1ccc(-c2ccc(C3=CC(=O)CC(C)(C)C3=O)cc2)cc1`, the “activity change, negative = cytotoxicity” value was -4.78%.
Turning to `CCCNC(=O)C1(C)CCCN(Cc2c(C)nn(-c3ccccc3)c2C)C1` (stereo not drawn), the “activity change, negative = cytotoxicity” value was 4.98%.
Turning to `CN(C)c1ccc(/C=C/c2sc3ccccc3[n+]2CCCCBr)cc1`, the “activity change, negative = cytotoxicity” value was -5.39%.
On to `O=C1CC[C@@H](C(=O)N2CSC[C@@H]2C(=O)Nc2ccc(C(F)(F)F)cc2)N1`, for which the “activity change, negative = cytotoxicity” value is -0.952%.
As to `O=C(Nc1cc(S(=O)(=O)N2CCCCC2)ccc1Cl)C1COc2ccccc2O1` (stereo not drawn), the Potency is 14.6 µM (active).
Regarding `Cc1ccc(C)c(N2CCN(C(=O)CN3C(=O)COc4ccc(S(=O)(=O)N5CCCCCC5)cc43)CC2)c1`, the “activity change, negative = cytotoxicity” value is -1.22%.
For the compound `CCN(CC)S(=O)(=O)c1cc(C(=O)Nc2ccccn2)ccc1C`, the Potency is 23.1 µM (active).
